The panel holds about 79,000 compounds, 15% with a hit somewhere; the sample as a whole holds those more often. Values without a mark were called inactive. Calls of active or inactive are those of the source. No stated cut-off is given here; in the data, active means growth inhibition above about 70%; inactive means the rest.
Columns and labels:
[1] = NCI Yeast Anticancer Drug Screen. Data for the rad50 strain (AID 155);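 further: 0% = growth of vehicle-only cultures of the same strain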; details: S. cerevisiae rad50 strain growth inhibition, active compounds read high
How it was run: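 DNA repair mutant yeast, compound exposure, growth read-out; inhibition is taken relative to vehicle.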

[2] = NCI Yeast Anticancer Drug Screen. Data for the mec2-1 strain (AID 157); details: S. cerevisiae mec2-1 strain, active compounds read high
How it was run: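 Strain: mec2-1 (DNA repair/cell cycle alteration). Compound exposure, then growth measured; inhibition expressed relative to vehicle.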

[3] = NCI Yeast Anticancer Drug Screen. Data for the sgs1 mgt1 strain (AID 161);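 further: 0% = growth of cultures given vehicle only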; details: S. cerevisiae sgs1 mgt1 strain, active compounds read high
How it was run: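 Test agents were incubated with a DNA-repair-mutant yeast strain. Growth was then read and compared against vehicle-treated controls.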

[4] = NCI Yeast Anticancer Drug Screen. Data for the cln2 rad14 strain (AID 165);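 further: 0% = growth equal to vehicle treated cultures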; details: S. cerevisiae cln2 rad14 strain, active compounds read high
How it was run: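 Compounds are applied to the cln2 rad14 yeast strain, and growth is then compared with that of vehicle-treated cultures to give inhibition.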

[5] = NCI Yeast Anticancer Drug Screen. Data for the bub3 strain (AID 167); details: S. cerevisiae bub3 mutant strain, active compounds read high
How it was run: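 In this screen, a yeast mutant lacking normal mitotic checkpoint function is challenged with compound. Relative growth versus vehicle gives the inhibition value.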

[6] = NCI Yeast Anticancer Drug Screen. Data for the mlh1 rad18 strain (AID 175); details: S. cerevisiae mlh1 rad18 strain growth inhibition, active compounds read high
How it was run: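 Read-out is yeast growth inhibition, calculated against vehicle-only controls. The compound was applied to a strain engineered with DNA damage repair alterations.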

[7] = at 5.0 µM (retest, dose inferred, filed as 0.5)
[8] = at 50.0 µM (retest, dose inferred, filed as 5.0)

SMILES | growth inhibition [1, 7] | growth inhibition [1, 8] | growth inhibition ([1]; at 50.0 µM) | growth inhibition [2, 7] | growth inhibition [2, 8] | growth inhibition ([2]; at 50.0 µM) | growth inhibition [3, 7] | growth inhibition [3, 8] | growth inhibition ([3]; at 50.0 µM) | growth inhibition [4, 7] | growth inhibition [4, 8] | growth inhibition ([4]; at 50.0 µM) | growth inhibition [5, 7] | growth inhibition [5, 8] | growth inhibition ([5]; at 50.0 µM) | growth inhibition [6, 7] | growth inhibition [6, 8] | growth inhibition ([6]; at 50.0 µM)
COc1ccc(-c2cc(-c3ccco3)c(C#N)c(=S)n2C2OC(CO)C(O)C(O)C2O)cc1 (configuration not stated) | -8% | 1% | 5.1% | 3% | -12% | 4.3% | -1% | -3% | -15.2% | 15% | 16% | 30.1% | 2% | 7% | -3% | 10% | 20% | 4.1%
CCC[CH2][Sn]([S][Sn]([CH2]CCC)([c]1ccccc1)[c]1ccccc1)([c]1ccccc1)[c]1ccccc1 | 97% (active) | 94% (active) | 99.3% (active) | 93% (active) | 95% (active) | 99.5% (active) | 99% (active) | 93% (active) | 99.5% (active) | 97% (active) | 83% (active) | 98% (active) | 98% (active) | 87% (active) | 98.8% (active) | 98% (active) | 91% (active) | 99.3% (active)
Cc1ccccc1Oc1ccccc1N | 12% | 38% | 79.2% (active) | -26% | 15% | 65.9% | -1% | 1% | 69.8% | 9% | 34% | 78.4% (active) | -16% | 10% | 58.6% | -15% | 39% | 81.8% (active)
C=C1C(=O)[C@@]23CC[C@H]4[C@@](C)(CCC[C@@]4(C)C(=O)OC)[C@@H]2CC[C@]1(O)C3 | 83% (active) | 99% (active) | 92.2% (active) | 92% (active) | 99% (active) | 94.4% (active) | 83% (active) | 99% (active) | 94% (active) | 54% | 99% (active) | 92.2% (active) | 94% (active) | 99% (active) | 93.7% (active) | 92% (active) | 99% (active) | 90.8% (active)
CCCC(CC)c1cc(O)c(O)cc1C(CC)CCC (configuration not stated) | 1% | 56% | 73% (active) | -18% | 33% | 69.5% | 9% | 29% | 43.9% | -5% | 70% (active) | 79.8% (active) | -9% | 54% | 65.8% | 6% | 62% | 77.8% (active)
O=[n+]1c2c(n([O-])c3ccc4ccccc4c31)-c1cccc3cccc-2c13 | 1% | 7% | 2.4% | -1% | -3% | 15.2% | -4% | -5% | 11.1% | 3% | -7% | 55.9% | -1% | -9% | 19.7% | -2% | 1% | -5.75%
O=C(Nn1cc(F)c(=O)[nH]c1=O)C12CC3CC(CC(C3)C1)C2 | 41% | 92% (active) | 21.8% | 20% | 96% (active) | 51.4% | 42% | 96% (active) | 91.4% (active) | 20% | 52% | 86.1% (active) | 41% | 90% (active) | 87.5% (active) | 41% | 97% (active) | 57.9%
Cc1cc(N(CCCCl)CCCCl)ccc1C=Nc1cccc(Cl)c1 | -7% | 40% | 79% (active) | -7% | 12% | 32.8% | -4% | 65% | 80.7% (active) | 3% | -2% | -21.6% | -1% | 59% | 61% | -10% | 23% | 68.2%
O=C1/C(=C/c2ccccc2Cl)COc2ccccc21 | 30% | 97% (active) | 91.5% (active) | -15% | 98% (active) | 93.9% (active) | 15% | 97% (active) | 90.7% (active) | 20% | 97% (active) | 90.8% (active) | 32% | 98% (active) | 90.7% (active) | -25% | 97% (active) | 90.2% (active)
CCOC(=O)CC(=O)/C=C/c1ccncc1 | 1% | 5% | -19.2% | -2% | 0% | -8.45% | -10% | -6% | -5.25% | 3% | 1% | 68.7% | 5% | 4% | -9.3% | 1% | 3% | 0.7%
OC(/C=C/c1ccccc1)(c1ccccc1)c1nc2ccccc2s1 (configuration not stated) | 35% | 98% (active) | -8% | 59% | 98% (active) | 1.95% | 5% | 97% (active) | -11.3% | 26% | 93% (active) | -23.1% | 6% | 98% (active) | -12.8% | 20% | 96% (active) | -3.45%
C/C=C(\CCC1NCCc2c1[nH]c1ccccc21)[Si](C)(C)C (configuration not stated) | -20% | 99% (active) | 96.3% (active) | -4% | 99% (active) | 86.5% (active) | 19% | 99% (active) | 93.1% (active) | 4% | 99% (active) | 75.3% (active) | 11% | 98% (active) | 77.8% (active) | -21% | 100% (active) | 95.8% (active)
O=S1CCS(=O)C1c1ccccc1 (configuration not stated) | -1% | 28% | 85.3% (active) | -6% | 26% | 61% | -5% | 33% | 54% | -18% | 8% | -11.1% | -14% | 38% | 67.8% | 2% | 39% | 37.7%
O=C(c1ccccc1)c1c(CO[N+](=O)[O-])n([O-])c2ccccc2[n+]1=O | 20% | 97% (active) | 98.5% (active) | 14% | 99% (active) | 99% (active) | 10% | 98% (active) | 98.3% (active) | 10% | 96% (active) | 99.2% (active) | -5% | 98% (active) | 97.7% (active) | 48% | 99% (active) | 98.8% (active)
CC(O)c1c2ccccc2cc2ccccc12 (configuration not stated) | -17% | 72% (active) | 84.4% (active) | -7% | 58% | 39.3% | 1% | 72% (active) | 37.6% | -32% | 50% | 16.8% | -1% | 81% (active) | 50.5% | -13% | 85% (active) | 78.8% (active)
CC(C)=NOc1ccc([N+](=O)[O-])cc1[N+](=O)[O-] | 19% | 87% (active) | 89.9% (active) | 11% | 81% (active) | 53% | 17% | 84% (active) | 54.1% | 2% | 48% | 30.5% | 4% | 81% (active) | 55.3% | 5% | 93% (active) | 71.3% (active)
CCOC(=O)/C(C#N)=C\c1cccc2ccccc12 | 13% | 57% | 84% (active) | 1% | 91% (active) | 92.3% (active) | 5% | 75% (active) | 91.8% (active) | -17% | 27% | -12.4% | -4% | 40% | 96.2% (active) | -2% | 94% (active) | 95.7% (active)
Cc1occc1C(=S)Nc1ccc(Cl)c(/C=N/OC(C)C)c1 | 12% | 83% (active) | 77.5% (active) | 13% | 77% (active) | 59.2% | 13% | 80% (active) | 71.3% (active) | 24% | 81% (active) | 75.6% (active) | 22% | 86% (active) | 73.5% (active) | 17% | 91% (active) | 77.8% (active)
CC([C@H]1CCC2C3CCC4CC5(CC[C@]4(C)C3CC[C@@]21C)c1ccccc1C(=O)N5C)N(C)C (some centres not stated) | -11% | 81% (active) | 83.3% (active) | -11% | 55% | 89.4% (active) | 11% | 87% (active) | 89.6% (active) | 14% | 85% (active) | 73.3% (active) | 6% | 83% (active) | 86.5% (active) | 18% | 84% (active) | 78.2% (active)
